# An excerpt weighted towards active compounds, which were near 19% of everything screened.
# TDP1 cell noCPT: qHTS for Inhibitors of human tyrosyl-DNA phosphodiesterase 1 (TDP1): qHTS in cells in absence of CPT. DT40 Tdp1-/- hTDP1 cells, no CPT, ATP luminescence, 48 h. Potency, µM (series often up to 46.2 µM), for inactives: at the top dose activity change, negative = growth inhibition, most hits filed as inhibitors. actives 15% (n = 420,000); note: potency is the fitted concentration of half-maximal effect; nearly all actives have a fitted effect of over 55% in size
#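 Growth of hTDP1-complemented DT40 Tdp1-knockout cells is measured by ATP luminescence after at least 48 hr compound exposure at 37 °C, with DMSO substituting for the 20 nM CPT used in the parallel screen.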
# TDP1 cell CPT: qHTS for Inhibitors of human tyrosyl-DNA phosphodiesterase 1 (TDP1): qHTS in cells in presence of CPT. actives 12% (n = 420,000). AID 686979, 2013. Potency, µM (highest dose often 46.2 µM), without a hit: at the highest dose activity change, negative = growth inhibition, actives largely listed as inhibitors. chicken DT40 Tdp1-/-;hTDP1 cells + 20 nM CPT, ATP luminescence, 48 h; note: potency is the fitted concentration of half-maximal effect; nearly all actives have a fitted effect of over 55% in size
#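 Chicken DT40 Tdp1-/- cells complemented with human TDP1, 400 cells/well, exposed to compounds plus 20 nM camptothecin for at least 48 h at 37 C; viability read as ATP content by CellTiter-Glo luminescence.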
# HT1080NT lethal: qHTS for induction of synthetic lethality in tumor cells producing 2HG: qHTS for the HT-1080-NT fibrosarcoma cell line; HT-1080-NT fibrosarcoma viability, CellTiter-Glo ATP luminescence, 48 h; Potency, µM (titrated, usually from 46.1 µM), for the others: at the top dose activity, negative = less viability, actives largely listed as cytotoxic; actives 1.6% (n = 360,000); AID 686970, 2013;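 note: NT is the 2HG producing partner of a matched IDH1 knockdown line; potency is the fitted concentration of half-maximal effect; 0% = DMSO-treated cells and -100% = media-only wells without cells; nearly all actives have a fitted effect of over 55% in size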
#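 Fibrosarcoma NT cells, 750 per well in 5% FBS RPMI, were exposed to compound for 48 hours. Viability: CellTiter-Glo luminescence.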
# HT1080 IDH1KD tx: qHTS for induction of synthetic lethality in tumor cells producing 2HG: qHTS for the HT-1080-IDH1KD cell line; HT-1080 IDH1 knockdown viability, ATP luminescence, 48 h; Potency, µM (top dose mostly 46.1 µM), for the others: at the top dose activity, negative = toxicity, usual class: cytotoxic; actives 2% (n = 360,000); AID 686971, 2013;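 note: potency is the fitted concentration of half-maximal effect; 0% = DMSO wells and -100% = cell-free medium wells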
#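 In this qHTS, HT-1080 cells depleted of IDH1 are exposed for 48 h at 37 °C to compound titrations. Toxicity is scored from CellTiter-Glo luminescence, with DMSO as full viability and medium alone as none.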
# IL-1B inflam inh: qHTS for Inhibitors of Inflammasome Signaling: IL-1-beta AlphaLISA Primary Screen. THP-1 LPS/ATP IL-1B secretion, AlphaLISA, 16 h; active compounds read low. activity change, % at 57.5 µM. actives 4.7% (n = 360,000); in the data active = activity change below about -50%; inconclusive = mostly about -30% to -49%
#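 THP-1 cells pretreated 1 hr with compounds (up to 57.5 uM final), then stimulated with LPS (250 ng/mL final) plus ATP (1.25 mM final); secreted IL-1B measured by AlphaLISA after 16 hr, decreased signal indicating inhibition.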
# uPA surface inh: qHTS for Inhibitors of Cell Surface uPA Generation; Potency, µM (titrated, usually from 38.3 µM), for inactives: at the highest dose activity change, negative = inhibition, actives largely listed as inhibitors; cell surface uPA generation assay, qHTS; actives 0.31% (n = 330,000); AID 540303, 2011; active = well fitted inhibition curve with a large enough effect; inconclusive = small, poorly fitted or top-dose-only effect; inactive = no such curve, though single readings can be large or run the other way; tested in mouse RAW 264.7 cells; note: potency is the fitted concentration of half-maximal effect; nearly all actives have a fitted effect of over 55% in size
# Numbers without * were called inactive; i = inactive; ? = inconclusive; · = not tested or not shown; [ ] = remark or other dose. Unless noted, calls come from the whole dose curve; as a rule, active = well fitted curve in the direction sought with a large enough effect; inconclusive = small, poorly fitted or top-dose-only effect, or another doubt; inactive = no such curve, though single readings can be large; an effect the other way counts as inactive or inconclusive. Unless noted, % is set by controls: 0 for no effect and ±100 for the full control effect.
SMILES,TDP1 cell noCPT,TDP1 cell CPT,HT1080NT lethal,HT1080 IDH1KD tx,IL-1B inflam inh,uPA surface inh
Cc1cc(C)n2c(Nc3cccc(C(F)(F)F)c3)c(-c3ccsc3)nc2n1,16µM*,16µM*,·,·,·,·
O=C(CCCOc1ccc(Br)cc1)Nc1ccc(S(=O)(=O)N2CCOCC2)cc1,16µM*,?,?,?,?,0%
CCS(=O)(=O)N1CCC2(CC1)OC(=O)C(C)=C2C(=O)NCc1ccc(OC)c(OC)c1,-26%,-14%,·,·,·,·
Nc1nc(CN2CCN(Cc3ccccc3)CC2)nc(Nc2ccc3c(c2)OCCO3)n1,-26%,-29%,-1%,-6%,12,1%
Cc1ccc(/C=C/C(=O)NCCc2cccc(Cl)c2)o1,18µM*,10µM*,?,?,-65*,-7%
NC(=O)CC(NC(=O)c1ccccc1)c1ccc(NCCN2CCCCC2)c([N+](=O)[O-])c1 (stereo not drawn),-22%,-1%,20%,9%,1,2%
OCC1OC(Nc2ccccc2C=NO)C(O)C1O (stereo not drawn),-7%,4%,-4%,-6%,55,·
O=C(NCc1ccccn1)c1ccc(Cl)cc1Cl,-9%,-17%,1%,1%,-9,-27%
N=c1c(C(=O)NCc2ccco2)cc2c(=O)n3ccccc3nc2n1CCc1ccccc1,21µM*,18µM*,1%,-4%,-1,-14%
CC1CCCCN1c1cc2c(cc1F)c(=O)c(S(=O)(=O)c1ccccc1)cn2Cc1ccccc1 (stereo not drawn),8.2µM*,8.2µM*,·,·,·,·
Cc1ccc(N(C)S(=O)(=O)c2ccc(-c3cnc(C4CC4)o3)cc2)cc1,0.018µM*,0.029µM*,?,?,56,?
CCOc1ccc(-c2cc(C(=O)NCc3cc(OC)cc(OC)c3)[nH]n2)c(C)c1,?,21µM*,7%,1%,-8,·
NNC(=O)CN1C(c2cccc(Cl)c2)=Nc2ccc(Br)cc2C1c1ccccc1 (stereo not drawn),?,?,-13%,-15%,-29,1%
O=C(Cn1ccc(C(F)(F)F)n1)N/N=C/c1ccc2c(c1)OCO2,?,-13%,-13%,3%,i,4%
CCOC(=O)c1ccc(S(=O)(=O)N2CCN(C)CC2)cc1,-2%,3%,2%,15%,15,-9%
CN(NS(=O)(=O)c1ccc(Cl)cc1)c1ncc(C(F)(F)F)cc1Cl,?,?,-1%,-2%,-6,-2%
Nc1cccc2c1C(=O)N(C(=O)/C=C/c1ccc(F)cc1)C2=O,23µM*,16µM*,?,18µM*,-78*,-13%
COc1ccccc1-c1cc(C(F)(F)F)nc(N2CCCCC2)n1,1%,-6%,5%,13%,27,·
CCC(C)n1c(SCC(=O)NC2CC2)nc2ccccc2c1=O (stereo not drawn),?,?,-7%,-6%,0,·
Cc1ccc(C(C)(C)C)c(OCCCn2ccnc2)c1,?,1%,2%,-2%,-26,2%
Cc1nn(C)c(C)c1S(=O)(=O)N(CC(=O)N1CCc2ccccc2C1)c1ccc(C(C)C)cc1,?,?,1%,-6%,-12,?
CC(C)(C)c1ccc(OCCC(=O)OCC(=O)NC2CCCCC2)cc1,-7%,-1%,4%,12%,-6,-1%
Cc1ccc(Oc2coc3cc(OCC(=O)NC4CCCCC4)ccc3c2=O)cc1,-24%,-13%,·,·,·,·
COc1cc(NC(=O)c2cnn(-c3cccc(F)c3)c2C2CCNCC2)cc(OC)c1OC,-1%,1%,·,·,·,·
CC1(C)C(C=C(Cl)Cl)C1C(=O)Nc1ccc([N+](=O)[O-])cc1 (stereo not drawn),16µM*,18µM*,23µM*,?,-99*,-7%
SMILES,TDP1 cell noCPT,TDP1 cell CPT,HT1080NT lethal,HT1080 IDH1KD tx,IL-1B inflam inh,uPA surface inh
Cc1cccc(NCC(=O)N/N=C/c2cccc(Br)c2)c1,?,?,13%,0%,?,25%
CCCCOc1cccc(/C=N/NC(=O)c2csc(C)c2C)c1,23µM*,?,-17%,-21%,?,5%
c1cc(Nc2ncnc3sccc23)cc(-c2nnc3n2CCCCC3)c1,?,21µM*,-1%,-10%,4,5%
COc1ccc(Cl)cc1-c1cc(C(=O)NCC2CCCCC2)[nH]n1,12µM*,8.2µM*,?,?,3,·
CC(C)CC(=O)C1CCCN(C(=O)c2ccc3oc(Cc4ccccc4)nc3c2)C1 (stereo not drawn),23µM*,23µM*,-3%,-22%,-52*,-5%
Cc1cc(NC(=O)COn2nnc3ccc(S(C)(=O)=O)cc32)ccc1Br,16µM*,?,-16%,2%,-14,-54%
O=C(CSc1ccc([N+](=O)[O-])cn1)Nc1cc(C(F)(F)F)ccc1N1CCOCC1,?,?,-5%,-9%,-10,-7%
COc1cccc(C(=O)CC2(O)C(=O)N(Cc3ccccc3)c3ccccc32)c1 (stereo not drawn),6.5µM*,6.5µM*,·,·,·,·
CCCC(=O)NC(c1ccc(N(C)C)cc1)c1c(O)ccc2ccccc12 (stereo not drawn),8%,7%,4%,-2%,-6,1%
CCCN(CCC)CCCNC(=S)Nc1ccc2nc(N3CCCC3)cc(C)c2c1,13µM*,?,?,?,?,?
O=C(NC1CCCCC1)N1CCN(C(c2ccccc2)c2ccccc2)CC1,16µM*,10µM*,-7%,-1%,-15,-29%
COc1cccc(C(=O)Nc2c3c(nn2-c2ccc(C)cc2C)CS(=O)(=O)C3)c1OC,23µM*,?,·,·,·,·
Fc1ccc2c(c1)-c1c(cnc3cc(-c4ccc(Cl)cc4)nn13)CO2,-5%,-2%,·,·,·,·
CCc1nc(SCc2ccc(OCC(C)C)cc2)n[nH]1,?,4.6µM*,-28%,?,-20,-8%
O=C1C=C(NCc2ccc(Cl)c(Cl)c2)C2(CCCCC2)O1,16µM*,?,-10%,-2%[9.24 µM],-5,-11%
CC/C(=N\NC(=O)c1ccncc1)C12CC3CC(CC(C3)C1)C2,-18%,-25%,19%,13%,5,2%
CCOC(=O)c1cnc2ccccc2c1Nc1cc(C(=O)O)ccc1C,-13%,7%,21%,8%,16,0%
O=C(CC1CCCC1)Nc1ccc(Br)cc1,-14%,-1%,1%,-15%,-56*,0%
COc1ccc(/C=C/C(=O)N2CCN(C)CC2)cc1S(=O)(=O)N1CCCCC1,?,-19%,2%,7%,4,5%

# Screens deposited in PubChem by National Center for Advancing Translational Sciences (NCATS).
